For 13 compounds, growth results are on record in PubChem BioAssay (NCI).

This is part of a sample that, as a whole, favours compounds with a hit. Of some 83,000 tested, about 20% had one in any assay.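 Note: values are percent growth. 100 is the growth of untreated cells, values between 100 and 0 indicate rising inhibition; between -100 and 0 indicates cell death.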 The source made the active and inactive calls. The calls were made as follows: active = growth percent below 10; inactive = the rest.

The test has as its system MDA-MB-468 breast. As to the kind of experiment: NCI-60 one-dose screen, 48 h (100 = growth as untreated, 0 = no growth, -100 = all killed). The following applies: 10 µM unless noted.
Regarding `COc1cc(/C=N/NC(=O)c2ccccc2Nc2cccc(C(F)(F)F)c2)ccc1O`, the growth is 28.3% (inactive). To `CC(=O)c1ccc(NS(=O)(=O)c2cccc(C(=O)Nc3ccc(Br)cc3)c2)cc1` belongs 15.3% [25 µM] (inactive). The same measure for `C=C(C)C1CCC2(C(=O)O)CCC3(C)C(CCC4C5(C)CCC(OC(=O)NCc6ccccc6)C(C)(C)C5CCC43C)C12` (stereo not drawn): 35.3% (inactive); for `NC1=NC(c2ccccc2)C2=C(N1)/C(=C/c1ccccc1)CCC2` (stereo not drawn): 89.6% (inactive). In the case of `O=C(Nc1ccc(C(=O)Nc2ccc(C3=NCCCN3)cc2)cc1)Nc1ccc(C2=NCCCN2)cc1`, the growth is 66.6% (inactive). The same measure for `O=C(NNc1nc2cc(F)c(F)cc2n2cccc12)c1ncccn1`: 3.66% (active).

`C[C@H]1[C@H](C)CC[C@]2(COC(=O)c3cccnc3)CC[C@]3(C)C(=CC[C@@H]4[C@@]5(C)CCCNC(C)(C)[C@@H]5CC[C@]43C)[C@H]12`: the growth was 42.5% (inactive).

`CCOC(=O)c1c(C)nc2c(c1N)/C(=C/c1ccccn1)C(=O)N2Cc1ccccc1`: the growth was -49.5% (active). For the compound `CC1(C)NC(=S)NC1=O`, the growth was 109% (inactive). The same measure for `COc1ccc(CC(C)=C(c2ccc(OCCN(C)C)cc2)c2ccc(OCCN(C)C)cc2)cc1`: 68.3% (inactive); for `O=C(CSCC(=O)N/N=C/c1ccccc1O)N/N=C\c1ccccc1O`: 15.6% (inactive). Turning to `O=P(O)(O)OCC1OC(n2cnc3c(NCc4ccco4)ncnc32)C(O)C1O` (stereo not drawn), the growth is -67% (active).

For the compound `COc1cccc(/C=C/C(=O)c2cc3c(N)c(C(=O)Nc4cccc(Cl)c4C)sc3nc2C)c1`, the growth was -7.04% (active).
